The values that follow come from PubChem BioAssay (Tox21).

The source made the active and inactive calls. Where a call stands in place of a potency, no number is given. Calls follow the shape of the full dose curve.
Potency is read from the fitted curve at half-maximal effect.

Chain of Gonadotropin-releasing hormone receptor (Homo sapiens) (P30968 whole entry, looked up): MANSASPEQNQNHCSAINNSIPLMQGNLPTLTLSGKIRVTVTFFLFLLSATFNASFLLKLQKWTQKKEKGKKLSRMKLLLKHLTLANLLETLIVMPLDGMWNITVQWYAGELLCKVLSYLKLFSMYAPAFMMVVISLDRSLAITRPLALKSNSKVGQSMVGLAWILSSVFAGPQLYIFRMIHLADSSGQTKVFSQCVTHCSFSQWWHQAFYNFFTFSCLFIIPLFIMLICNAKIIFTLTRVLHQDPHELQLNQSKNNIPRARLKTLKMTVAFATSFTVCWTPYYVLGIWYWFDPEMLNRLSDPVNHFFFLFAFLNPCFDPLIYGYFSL

This experiment addresses Gonadotropin-releasing hormone receptor (Homo sapiens) (UniProt P30968). Briefly: Human gonadotropin-releasing hormone receptor (GnRHR) small molecule agonists, calcium flux assay in GnRHR-HEK293 cells (AID 1920063). Also: nearly all actives have a fitted effect of over 35% in size. As to conditions: calcium flux fluorescence, agonist mode; series mostly up to 57.6 µM. An excerpt: National Center for Advancing Translational Sciences [NCATS]
Division of Preclinical Innovation [DPI]
U.S. Environmental Protection Agency [EPA]
National Institutes of Environmental Health Sciences [NIEHS]
National Toxicology Program [NTP]
U.S. Food and Drug Administration [FDA]
Gonadotropin-releasing hormone receptor (GnRHR) is a G-protein-coupled receptor (GPCR) and acts (through phospholipase C) to increase intracellular inositol trisphosphate and then release intracellular calcium stores. Cell-based GnRHR-Hek293 calcium influx assay is using HEK293 cells that have been genetically engineered to express the human GnRHR, which activity can be measured by calcium signaling. A compound/drug can activate (agonist) GnRHR that can be monitored by levels of intracellular calcium.
GnRHR-HEK293 cells developed by Codex Corp contain human GnRHR reporter gene, which was stably integrated into HEK 293 cells. The compound activation can be detected by fluorescence intensity via calcium flux assay. This cell line has been used to screen the Tox21 10K compound library to identify GnRHR agonists.
GnRHR-Hek293 cells were dispensed at 1500cells/4uL/well in 1536-well black wall/clear bottom plates using a multidrop dispenser. After the assay plates were incubated at a 37 C/5% CO2 incubator for 18 hours, 4 uL of Calcium Dye Solution was added to each well. The plates were incubated at 37 C for 1 hour. For agonist mode, 23 nL of compounds dissolved in DMSO, positive controls or DMSO only was transferred to the assay plate by a pin tool station. The fluorescence intensity in the plates was measured using FDSS 7000EX kinetic plate reader with a filter set of Ex/Em=480/540 for 3 min at 1 sec intervals. Each test compound was measured at 15 concentrations and in triplicates.
(In general: Calcium flux is commonly read through the fluorescence of an indicator in the cells.)
In the case of `CN1[C@@H]2CC(OC(=O)[C@H](CO)c3ccccc3)C[C@H]1[C@@H]1O[C@@H]12` (stereo not given in full), the Potency entry was “inactive”. In the case of `CC(C)(C)c1ccc(-c2ccc(C(C)(C)C)cc2)cc1`, the Potency entry was “inactive”. On the same count and under the same terms, then `CC(C)(C)c1ccc(C(=O)CCCN2CCC(OC(c3ccccc3)c3ccccc3)CC2)cc1`, with “inactive”. Regarding `CN1CCN(c2cc3c(nn2)Oc2ccccc2N3C)CC1`, the activity change was -0.362% [at 11.8 µM, active compounds read high] (inactive).

Consider `CNCc1cc(F)ccc1Oc1ccc(Cl)c(Cl)c1`, for which the Potency result is “inactive”. On the same count and under the same terms, then `CCCCNc1ccc(C(=O)OCCN(CC)CC)cc1`, with “inactive”; and `COc1ccc(CCN(C)CCCN2CCc3cc(OC)c(OC)cc3CC2=O)cc1OC`, with “inactive”. On the same count and under the same terms, then `Cc1ccc(N=Nc2c(O)c(C(=O)O)cc3ccccc23)c(S(=O)(=O)O)c1`, with “inactive”; and `CCCCOCC(C)OCC(C)O` (stereo not given), with “inactive”. In the case of `C[C@@H](Oc1ccc(CNC(=O)c2cccnc2Oc2ccc3c(c2)OCO3)c(F)c1)C(=O)O`, the Potency entry was “inactive”.

`CC1CCCC1`: the Potency entry is “inactive”. Same read-out and setting: then `CC1(C)CC(=O)CC(C)(C)N1`, with “inactive”.

For the compound `CN(C)CCOC(c1ccccc1)c1ccccc1`, the Potency entry is “inactive”. As to `Cc1ccc(O)c(O)c1`, the Potency entry was “inactive”. Still for that read-out and setting: then `C=CCOC(=O)CCC1CCCCC1`, with “inactive”; and `CCc1cc2cc(OC)c(OC)cc2c(Cc2ccccc2)n1`, with “inactive”. Take `C1CCCCCCCCCCC1`: the activity change is -0.293% [at 11.8 µM, active compounds read high] (inactive).

As to `O=C(O)c1cc(Br)c(O)c(Br)c1`, the Potency entry is “inactive”.

`CC(C)NC[C@@H](O)COc1cccc2ccccc12`: the Potency result is “inactive”. Same read-out and setting: then `Cc1ccccc1N=C(N)Nc1ccccc1C`, with “inactive”; and `CN(C)c1ccc(N=Nc2ccccc2C(=O)O)cc1`, with “inactive”; and `C=CC(=O)OCC1CC2CC1C1CCC(COC(=O)C=C)C21` (stereo not given), with “inactive”.

With `CCOC(=O)CC(=O)C(=O)OCC`, the Potency entry is “inactive”. In the case of `COc1c2occc2cc2ccc(=O)oc12`, the Potency entry was “inactive”. On the same count and under the same terms, then `Cc1ccccc1N=Nc1ccc(N=Nc2c(O)ccc3ccccc23)c(C)c1`, with “inactive”; and `CC(C)n1nc(-c2cc3cc(O)ccc3[nH]2)c2c(N)ncnc21`, with “inactive”; and `CC(=O)OCC(=O)[C@@]1(O)[C@H](OC(C)=O)C[C@H]2[C@@H]3CCC4=CC(=O)C=C[C@]4(C)[C@@]3(F)[C@@H](O)C[C@@]21C`, with “inactive”. On the same count and under the same terms, then `CCCOCC(C)OCC(C)O` (stereo not given), with “inactive”. `CC1(O)CSC(C)(O)CS1` (stereo not given): the Potency result was “inactive”. On to `O=C1c2c(O)ccc([N+](=O)[O-])c2C(=O)c2c([N+](=O)[O-])ccc(O)c21`, for which the Potency is 17.2 µM (active). The same measure, in the same setting: then `O=[N+]([O-])c1nccn1CO[C@@H](CO)[C@H](O)CO`, with “inactive”. `CCN1CCN(C(=O)N[C@@H](C(=O)N[C@@H]2C(=O)N3C(C(=O)O)=C(CSc4nnnn4C)CS[C@H]23)c2ccc(O)cc2)C(=O)C1=O`: the Potency result is “inactive”. Turning to `CC(C)(C)C1CCC(CC2=C(O)c3ccccc3C(=O)C2=O)CC1` (stereo not given), the Potency result was “inactive”. The same measure, in the same setting: then `CCCCN(CCC(=O)OCC)C(C)=O`, with “inactive”; and `COc1cc(N)ccc1C`, with “inactive”; and `CC(=O)[C@H]1[C@H](C#N)C[C@H]2[C@@H]3CC=C4C[C@@H](O)CC[C@]4(C)[C@H]3CC[C@@]21C`, with “inactive”. For `COc1cc(C(C)C)c2c(c1)S(=O)(=O)N(COc1cc(=O)n3cccc(OCCN4CCCCC4)c3n1)C2=O`, the activity change is -0.424% [at 11.8 µM, active compounds read high] (inactive).

Consider `CC(=O)O[C@@]12CO[C@@H]1C[C@H](O)[C@@]1(C)C(=O)[C@H](O)C3=C(C)[C@@H](OC(=O)[C@H](O)[C@@H](NC(=O)OC(C)(C)C)c4ccccc4)C[C@@](O)([C@@H](OC(=O)c4ccccc4)[C@H]21)C3(C)C`, for which the Potency result is “inactive”. As for `Nc1cccc([N+](=O)[O-])c1`, the Potency entry is “inactive”. The same measure, in the same setting: then `COc1cc(C)nc(-n2nc(C)cc2OC)n1`, with “inactive”.
